Hits are enriched below; roughly 2.2% of the tested compounds scored in any of these assays.
HIF act: HIF pathway transcriptional activation. hit rate 0.32% among 300,000. activation, % at 7.5 µM (by protocol). U2OS HRE-luciferase reporter, luminescence; normalized: DMSO 0%, desferrioxamine 100%. AID 1910;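 active = mean activation of at least 10% of the iron chelator positive control signal, with at least half of replicates also reaching 10%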
CHT inh: inhibits the human high affinity choline transporter. Q9GZV3. CHT-expressing cells, membrane potential dye, choline response; active compounds read low. B-score at 10 µM. hit rate 0.86% among 310,000. AID 488975;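 active = B-score over 3 SD under the library average, and starting fluorescence ratio not unusually high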;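 note: choline stimulus applied at its EC90 after an EC20 pre-addition; B-score computed on integrated fluorescence ratio after choline addition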
Target sequence (Q9GZV3 whole entry, looked up): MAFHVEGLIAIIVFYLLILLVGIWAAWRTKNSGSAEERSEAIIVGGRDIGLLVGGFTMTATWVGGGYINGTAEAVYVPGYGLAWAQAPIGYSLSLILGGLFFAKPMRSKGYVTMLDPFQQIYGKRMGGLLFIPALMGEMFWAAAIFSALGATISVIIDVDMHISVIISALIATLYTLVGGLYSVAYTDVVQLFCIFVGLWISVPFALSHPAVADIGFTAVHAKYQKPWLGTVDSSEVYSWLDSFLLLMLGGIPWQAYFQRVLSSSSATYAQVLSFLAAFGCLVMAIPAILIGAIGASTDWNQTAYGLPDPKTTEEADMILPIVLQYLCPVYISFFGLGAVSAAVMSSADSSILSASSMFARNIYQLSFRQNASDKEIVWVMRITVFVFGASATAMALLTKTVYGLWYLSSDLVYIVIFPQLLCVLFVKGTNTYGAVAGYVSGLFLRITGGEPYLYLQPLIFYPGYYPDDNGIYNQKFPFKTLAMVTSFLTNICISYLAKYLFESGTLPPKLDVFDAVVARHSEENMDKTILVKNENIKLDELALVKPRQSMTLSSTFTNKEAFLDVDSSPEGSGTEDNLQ
CHT PAM: allosteric activators of human choline transporter CHT | B-score at 10 µM | hit rate 0.49% among 310,000 | AID 488977 | Q9GZV3 | CHT-expressing cells, membrane potential dye, choline EC20; active compounds read high; LV-AA mutant CHT in HEK293 cells;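 active = initial fluorescence not abnormally high and integrated response B-score, plate-corrected, over 3 SD above library mean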
Platelet DG rel: modulates dense granule release in human platelets; human platelet-rich plasma, SFLLRN dense granule ATP release, luminescence; inhibition, %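 (compounds screened at 7.5 µM in platelet-rich plasma)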; hit rate 0.22% among 300,000; AID 1663;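 active = mean replicate score, as percent of positive control, at or above 50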
VLA-4 inh: inhibition in a human VLA-4 binding assay; P13612; VLA-4 expressing cells, ligand binding flow cytometry; inhibition, % (about 7 µM as worked out from the volumes in the protocol); hit rate 0.2% among 330,000; AID 2557; in the data active = inhibition above about 50%
AI-2 QS mod: Vibrio harveyi AI-2 quorum sensing modulation; Vibrio harveyi JMH597 AI-2 luminescence/OD600 ratio, 9 h; active compounds read low; strain lacks LuxN and CqsS sensors; 0 = neutral-control median; activity change, % at 7.5 µM; hit rate 0.4% among 300,000; AID 2094; in the data active = activity change below about -75%, passing the limit was not always enough;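 note: luminescence divided by OD600 gain over 9 h not by final OD600 alone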
CHT block conf: confirmation of human choline transporter CHT inhibitors | shares compounds with CHT inh | CHT-expressing cells, choline membrane potential dye; LV-to-AA substituted CHT, HEK293 cells | CHT activity remaining % of control (active compounds read low), % at 10 µM | hit rate 70% among 2,400 | AID 493221;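 active = choline transporter activity left, mean of duplicates at 10 µM, below buffer-only control mean minus 3 SD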;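 note: depolarization triggered by choline at its EC90 following an EC20 pre-addition; 0% = hemicholinium-3 full block and 100% = buffer-only control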
HEK293 CHT ctr: activity in parental HEK293 cells lacking CHT | shares compounds with CHT inh | membrane potential dye, choline response; active = decrease or increase beyond buffer ±3SD | membrane potential ratio readout (active if shifted either direction beyond buffer ±3SD; no single direction) at 10 µM | hit rate 4% among 2,400 | AID 493222;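 note: parental cells lack the transporter so any hit is non-specific; ratio is peak minus trough fluorescence over baseline after EC90 choline challenge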
* = called active by the depositor.

Screening CN(C)C(=O)c1ccccc1Sc1ccc(Cl)cc1Cl returned HIF act 0, CHT inh -5*, CHT PAM inactive, Platelet DG rel -21, VLA-4 inh 26, AI-2 QS mod 19, CHT block conf inactive and HEK293 CHT ctr inactive.
For COc1ccc(CNC(=S)Nc2cccc(C)c2)cc1 the results were HIF act 0, CHT inh inactive, CHT PAM inactive, Platelet DG rel -4, VLA-4 inh 21 and AI-2 QS mod -51.
For CCOC(=O)CCCCCC(=O)Nc1ccc2c(c1)CC(=O)N([C@@H](C)CO)C[C@H](C)[C@@H](CN(C)C(=O)Nc1ccc3c(c1)OCO3)O2 the results were VLA-4 inh -36.
`O=C1CCC([N+](=O)[O-])C(c2ccc3c(c2)OCO3)N1` (stereo not drawn) gave HIF act 0, CHT inh -12*, CHT PAM inactive, Platelet DG rel -3, VLA-4 inh -8, AI-2 QS mod 22, CHT block conf inactive and HEK293 CHT ctr inactive.
CN1CCCN(c2ncnc3scc(-c4ccc(F)cc4)c23)CC1 was read as HIF act 0, CHT inh -10*, CHT PAM inactive, Platelet DG rel 1, VLA-4 inh -1, AI-2 QS mod -5, CHT block conf 24%* and HEK293 CHT ctr inactive.
For O=c1c2ccccc2[nH]c(=S)n1CCN1CCCC1 the results were HIF act 0, CHT inh -7*, CHT PAM inactive, Platelet DG rel -4, VLA-4 inh -1, AI-2 QS mod 9, CHT block conf 21%* and HEK293 CHT ctr inactive.
For C(=N\Nc1nccc(-c2cccnc2)n1)/c1ccccc1 the results were HIF act 3, CHT inh -12*, CHT PAM inactive, Platelet DG rel 31, VLA-4 inh 7, CHT block conf inactive and HEK293 CHT ctr inactive.
Screening COc1ccc(-c2c(-c3cc(OC)cc(OC)c3)sc3ccc(OC)cc23)cc1 returned VLA-4 inh -4.
Screening CCCCCc1cc(=O)oc2c(C(CCN(CC)CC)c3cc(OC)c(OC)c(OC)c3)c(OC)cc(OC)c12 (stereo not drawn) returned HIF act -14, CHT inh -5.8*, CHT PAM inactive, Platelet DG rel -12, VLA-4 inh 0, AI-2 QS mod 14, CHT block conf 51%* and HEK293 CHT ctr inactive.
For Cc1cc(N(CCO)CCO)ccc1N=Nc1cc(F)ccc1F the results were HIF act 4, CHT inh -5.4*, CHT PAM inactive, Platelet DG rel -3, VLA-4 inh 12, AI-2 QS mod 15, CHT block conf 56%* and HEK293 CHT ctr inactive.
`Cc1noc(C)c1NC(=O)N(C)C[C@H]1Oc2ccc(NC(=O)c3ccncc3)cc2C(=O)N([C@H](C)CO)C[C@@H]1C` gave VLA-4 inh -11.
For O=C1OCCC1Sc1nc2ccccc2n1-c1ccccc1 (stereo not drawn) the results were HIF act 0, CHT inh -5.8*, CHT PAM inactive, Platelet DG rel -14, VLA-4 inh 11, AI-2 QS mod 32, CHT block conf inactive and HEK293 CHT ctr inactive.
Screening O=C(CSc1nc2c(c(=O)n1-c1ccc(Cl)cc1)SCC2)NCC1CCCO1 (stereo not drawn) returned HIF act -1, CHT inh inactive, CHT PAM inactive, Platelet DG rel 0, VLA-4 inh -9 and AI-2 QS mod 23.
`CCOC(=O)N1CCN(c2cc(N3CCOCC3)c(F)cc2[N+](=O)[O-])CC1` gave HIF act 0, CHT inh inactive, CHT PAM inactive, Platelet DG rel -2, VLA-4 inh 10 and AI-2 QS mod 10.
`CC1(N(O)C=C2C=CC(=O)C=C2)CCCCC1=O` (stereo not drawn) gave HIF act -1, CHT inh inactive, CHT PAM inactive, Platelet DG rel 1, VLA-4 inh 4 and AI-2 QS mod 18.
`Cc1ccc(-c2csc(NC(=O)c3ccccc3Cl)c2C(=O)O)cc1` gave HIF act 3, CHT inh -5.9*, CHT PAM inactive, Platelet DG rel 14, VLA-4 inh -12, AI-2 QS mod 91, CHT block conf 66%* and HEK293 CHT ctr inactive.
COc1ccc(Cl)c2sc(N(CCN(C)C)C(=O)c3ccc4c(c3)OCCO4)nc12 was read as HIF act 2, CHT inh -9.8*, CHT PAM inactive, Platelet DG rel -9, VLA-4 inh 38, AI-2 QS mod 28, CHT block conf 36%* and HEK293 CHT ctr inactive.
`O=C(NC1CCCC1)c1sc(=S)n2c1[nH]c(=O)c1ccccc12` gave HIF act 0, CHT inh -5*, CHT PAM inactive, Platelet DG rel 7, VLA-4 inh -10, AI-2 QS mod 38, CHT block conf inactive and HEK293 CHT ctr inactive.
`CC(C(=O)Nc1ccc(F)cc1Cl)N1CCN(S(=O)(=O)c2cccs2)CC1` (stereo not drawn) gave VLA-4 inh 3.
For Cc1ccc(C(=O)O)cc1NC(=S)NC(=O)c1ccc(COc2ccccc2)cc1 the results were HIF act 0, CHT inh -6.5*, CHT PAM inactive, Platelet DG rel -6, VLA-4 inh 3, AI-2 QS mod 55, CHT block conf 48%* and HEK293 CHT ctr inactive.
Screening CCOc1ccc2nc(Cl)c(CN(C(=O)c3cnccn3)C3CCCC3)cc2c1 returned HIF act 0, CHT inh inactive, CHT PAM inactive, Platelet DG rel 2, VLA-4 inh 3 and AI-2 QS mod 11.
For O=[N+]([O-])c1ccc(/C=N/NC2=NS(=O)(=O)c3ccccc32)cc1 the results were HIF act 0, CHT inh inactive, CHT PAM inactive, Platelet DG rel -5, VLA-4 inh -2 and AI-2 QS mod 23.
CCOCCc1c(O)nc(SCC(=O)N2CCOCC2)[nH]c1=O was read as HIF act 0, CHT inh inactive, CHT PAM inactive, Platelet DG rel -40, VLA-4 inh 13 and AI-2 QS mod 0.

Compound activity from PubChem BioAssay.
